# Measured values from PubChem BioAssay.
# “And” between values parts separate entries of the source, which are not always exact repeats. Equal values may be shown once. The source made the active and inactive calls.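 Rule for the calls, unless noted: active = thallium flux through the channel raised or lowered by more than 3 SD from vehicle-only wells, actives on both sides; inactive = the rest.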
# Tests used:
# [1] = molecular target: 6-phosphogluconate dehydrogenase, decarboxylating (Homo sapiens) (UniProt P52209); assay: 6PGD enzyme inhibitors, primary screen, biochemical, human, recombinant enzyme, NADPH absorbance (AID 1159550;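 active = at least 20% inhibition of 6-phosphogluconate dehydrogenase activity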); conditions: recombinant 6PGD, NADPH absorbance 341 nm; at 10 µM; stronger effect = higher value
# Chain of 6-phosphogluconate dehydrogenase, decarboxylating (Homo sapiens) (P52209 whole entry, looked up): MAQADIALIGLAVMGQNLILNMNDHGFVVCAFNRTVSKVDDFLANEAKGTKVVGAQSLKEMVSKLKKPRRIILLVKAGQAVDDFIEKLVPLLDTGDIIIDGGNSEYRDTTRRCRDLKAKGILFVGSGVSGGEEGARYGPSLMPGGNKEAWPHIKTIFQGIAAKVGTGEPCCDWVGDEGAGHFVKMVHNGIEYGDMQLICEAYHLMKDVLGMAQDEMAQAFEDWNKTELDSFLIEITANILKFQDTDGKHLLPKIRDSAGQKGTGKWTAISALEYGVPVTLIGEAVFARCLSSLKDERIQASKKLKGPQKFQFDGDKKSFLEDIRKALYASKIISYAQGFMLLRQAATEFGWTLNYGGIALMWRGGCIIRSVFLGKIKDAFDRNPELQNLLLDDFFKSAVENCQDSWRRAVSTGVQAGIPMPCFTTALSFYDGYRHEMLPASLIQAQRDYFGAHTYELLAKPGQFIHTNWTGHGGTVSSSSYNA
# [2] = Cy5 fluorescence interference with SSB-bound oligo, artefact control for HCV NS3 helicase inhibitor project, biochemical, NIH Clinical Collection, E. coli SSB (AID 743268; call rule not given here)
# [3] = test system: Hepatitis C virus NS3 helicase; assay: HCV NS3 helicase inhibitors, primary screen, biochemical, fluorescence polarization, NIH Clinical Collection (AID 743270; call rule not given here); conditions: NS3 helicase binding to Cy5-dT15 DNA, stronger effect = higher value, concentration not given here
# [4] = molecular target: Single-stranded DNA-binding protein (Escherichia coli (strain K12)) (UniProt P0AGE0); assay: E. coli SSB displacement from DNA, counter-screen for HCV NS3 helicase inhibitor project, biochemical, fluorescence polarization, NIH Clinical Collection (AID 743271; in the data active = inhibition above about 28%); conditions: stronger effect = higher value, concentration not given here
# [5] = fluorescence interference in NS3h assay format, artefact control for HCV NS3 helicase inhibitor project, biochemical, NIH Clinical Collection (AID 743272; call rule not given here;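 note: HCV NS3 helicase with a Cy5 labelled single stranded DNA probe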); conditions: fluorescence interference counterscreen, stronger effect = lower value
# [6] = modulation of C. elegans fzo-1 (AID 1259413; call rule not given here;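 note: fzo-1 mutant C. elegans worms in liquid wells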); conditions: C. elegans fzo-1 modulator screen, mean read-out; stronger effect = higher value
# [7] = differential killing of epithelial or mesenchymal cells, primary screen, imaging, PC-3E GFP, TEM4-18 mCherry, co-culture (AID 1345086;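 active = compounds killing one labelled cell type while sparing the other, by normalised counts and ratio limits, not self-fluorescent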;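 for all read-outs here: cells exposed to compound for 72 h before imaging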;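 for red/green cell ratio (normalised): normalised mesenchymal count divided by normalised epithelial count so high means epithelial killing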); conditions: imaging cell counts, at 1 µM; for red/green cell ratio (normalised): actives lie on both sides, counts scaled to control wells, 1 = unselective
# [8] = sensitizers of A549 cells to miR-34 induction, primary screen, imaging, A549 dox-inducible miR-34, nuclei and caspase counts (AID 1347080;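 active = compounds whose cell count with miR-34 switched on is under 0.7 times the count with it off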); conditions: A549 miR-34 inducible, Hoechst nuclei count, 48 h
# [9] = survival rescue of mitochondrial mutant cells in low glucose, primary screen, MELAS cybrids, Rieske KO mouse fibroblasts, CellTiter-Glo (AID 1508586;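 active = mean z-score across replicates of 1.96 or higher in either the MELAS or the Rieske mutant cell line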;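 note: z relative to plate mean and SD of compound and empty wells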)
# [10] = molecular target: NAD(+) hydrolase SARM1 (Homo sapiens) (UniProt Q6SZW1); assay: SARM1 TIR NADase inhibitors, cell lysate, NAD-Glo luminescence (AID 1508614;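 active = compound whose remaining NAD level is above about 45 nM, limit read from the data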;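 note: higher remaining NAD means stronger inhibition of SARM1 NADase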); conditions: SAM-TIR HEK293T lysate NADase, at 1 µM, stronger effect = higher value
# Chain of NAD(+) hydrolase SARM1 (Homo sapiens) (Q6SZW1 whole entry, looked up, the tested form may be a part): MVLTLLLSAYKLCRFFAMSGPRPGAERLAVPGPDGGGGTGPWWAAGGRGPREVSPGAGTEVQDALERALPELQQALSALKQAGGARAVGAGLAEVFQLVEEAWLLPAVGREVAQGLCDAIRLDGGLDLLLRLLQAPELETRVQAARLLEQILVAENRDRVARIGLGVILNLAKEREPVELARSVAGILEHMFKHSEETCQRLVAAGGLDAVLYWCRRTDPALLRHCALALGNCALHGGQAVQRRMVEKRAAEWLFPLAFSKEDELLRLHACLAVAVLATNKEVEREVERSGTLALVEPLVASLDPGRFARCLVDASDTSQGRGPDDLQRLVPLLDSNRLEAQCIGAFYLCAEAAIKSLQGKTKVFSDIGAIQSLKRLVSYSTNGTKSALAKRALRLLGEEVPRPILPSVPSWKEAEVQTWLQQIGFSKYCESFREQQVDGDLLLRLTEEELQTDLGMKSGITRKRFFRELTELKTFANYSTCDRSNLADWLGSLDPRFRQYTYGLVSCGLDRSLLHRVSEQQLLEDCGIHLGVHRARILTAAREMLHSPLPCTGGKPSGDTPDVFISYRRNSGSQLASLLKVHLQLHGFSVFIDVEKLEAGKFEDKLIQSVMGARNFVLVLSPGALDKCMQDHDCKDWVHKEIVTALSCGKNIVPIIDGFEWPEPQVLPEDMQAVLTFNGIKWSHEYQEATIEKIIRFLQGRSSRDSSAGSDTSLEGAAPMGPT
# [11] = molecular target: Mitogen-activated protein kinase 7 (Homo sapiens) (UniProt Q13164); assay: ERK5 transactivation activators in reporter cells, primary screen, cell-based, HTS (AID 1508626;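 active = luciferase signal above three times the same-plate solvent-only control wells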;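 note: luciferase driven by Gal4-ERK5 fusion binding five Gal4 sites before minimal TATA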); conditions: HeLa Gal4-ERK5 transactivation, 18 h, at 5 µM, stronger effect = higher value
# Chain of Mitogen-activated protein kinase 7 (Homo sapiens) (Q13164 whole entry, looked up, the tested form may be a part): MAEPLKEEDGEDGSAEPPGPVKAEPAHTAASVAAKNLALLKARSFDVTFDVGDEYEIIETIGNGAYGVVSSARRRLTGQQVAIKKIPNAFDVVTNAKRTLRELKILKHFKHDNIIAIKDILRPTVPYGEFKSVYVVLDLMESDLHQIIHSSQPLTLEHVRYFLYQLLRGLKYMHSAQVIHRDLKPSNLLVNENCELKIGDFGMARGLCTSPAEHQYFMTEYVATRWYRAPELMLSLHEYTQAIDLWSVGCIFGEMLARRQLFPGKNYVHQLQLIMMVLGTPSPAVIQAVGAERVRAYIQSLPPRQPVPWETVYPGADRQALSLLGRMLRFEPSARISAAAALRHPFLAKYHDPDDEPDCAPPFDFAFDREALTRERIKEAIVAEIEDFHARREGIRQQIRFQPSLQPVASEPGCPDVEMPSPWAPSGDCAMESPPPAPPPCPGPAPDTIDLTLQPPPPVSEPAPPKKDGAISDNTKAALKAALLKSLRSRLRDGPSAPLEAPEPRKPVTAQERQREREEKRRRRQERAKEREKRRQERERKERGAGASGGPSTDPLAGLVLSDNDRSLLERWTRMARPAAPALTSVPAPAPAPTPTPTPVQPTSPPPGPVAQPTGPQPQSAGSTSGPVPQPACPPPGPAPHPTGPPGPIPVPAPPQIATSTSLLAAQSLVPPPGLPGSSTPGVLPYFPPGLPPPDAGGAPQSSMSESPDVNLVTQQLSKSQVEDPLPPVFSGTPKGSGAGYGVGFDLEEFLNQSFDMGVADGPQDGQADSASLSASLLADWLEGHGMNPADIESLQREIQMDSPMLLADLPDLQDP
# [12] = viability rescue of complex I mutant cybrids, primary screen, cell-based, galactose medium, ATP luminescence (AID 1645843;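 active = z-score of at least 1.8 in each of two replicates, scored against plate mean and spread of sample wells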;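 note: positive z means more ATP and so rescue of galactose-driven cybrid death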); conditions: complex I mutant cybrid cells, 72 h, stronger effect = higher value
# F380Y = assay: modulators of BK channel variants, profiling panel, selectivity assay, cell-based, U2OS BacMam, thallium flux, beta subunits (AID 1259406); conditions: at 30 µM;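 note: initial slope of Thallos dye fluorescence rise after thallium is added; log ratio against the mean of 0.3% DMSO vehicle wells on the same plate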
# F380Y/beta2Delta = assay: as above; conditions: at 30 µM
# [13] = molecular target: Calcium-activated potassium channel subunit alpha-1 (Homo sapiens) + Leucine-rich repeat-containing protein 26 (Homo sapiens) (UniProt Q12791+Q2I0M4); assay: as above; conditions: F380Y/Slo1WT/gamma1, at 30 µM
# Chain of Calcium-activated potassium channel subunit alpha-1 (Homo sapiens) + Leucine-rich repeat-containing protein 26 (Homo sapiens) (Q2I0M4 whole entry, looked up, one chain of several): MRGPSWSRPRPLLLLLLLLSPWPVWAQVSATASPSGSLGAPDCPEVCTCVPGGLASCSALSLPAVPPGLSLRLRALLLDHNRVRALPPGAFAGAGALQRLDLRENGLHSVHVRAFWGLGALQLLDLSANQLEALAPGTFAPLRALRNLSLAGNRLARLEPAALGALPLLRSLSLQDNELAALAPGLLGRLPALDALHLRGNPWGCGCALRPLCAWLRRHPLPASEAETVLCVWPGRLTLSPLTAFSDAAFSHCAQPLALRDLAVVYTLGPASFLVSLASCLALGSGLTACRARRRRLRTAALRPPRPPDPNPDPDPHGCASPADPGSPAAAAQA
# R275C = assay: as above; conditions: at 30 µM
# R275C/beta1 = assay: as above; conditions: at 30 µM
# R275C/beta2Delta = assay: as above; conditions: at 30 µM
# [14] = measured here: epithelial PC-3E GFP cell survival
# [15] = measured here: mesenchymal TEM4-18 mCherry cell survival
# [16] = MELAS cybrid survival, CellTiter-Glo 48 h, stronger effect = higher value
# [17] = Rieske KO mouse fibroblast survival, CellTiter-Glo 72 h
smiles,measurement,setting,value
C=C1C(C)(C)[C@@]2(Cl)C(Cl)[C@]1(Cl)C(Cl)(Cl)C2(Cl)Cl (some centres undefined),inhibition,[1],6.23% (inactive)
C[C@H]1COc2c(N3CCN(C)CC3)c(F)cc3c(=O)c(C(=O)O)cn1c23,fluorescence ratio,[2],1.03 (inactive)
same,inhibition,[3],-3.56% (inactive)
same,inhibition,[4],-3.95% (inactive)
same,fluorescence ratio,[5],1 (inactive)
same,inhibition,[1],0.836% (inactive)
same,mean signal,[6],274 (inactive)
same,red/green cell ratio (normalised),[7],1.01 (inactive)
same,normalised cell number,[7]; [14],1.12
same,normalised cell number,[7]; [15],1.13
same,fold change,"[8]; stronger effect = lower value, cell number ratio, induced over uninduced",0.893 (inactive) and 0.857 (inactive)
same,fold change,[8]; measured here: relative caspase fold change +Dox/-Dox,6.58 and 0.734
same,cell count,"[8]; measured here: total cells with miR-34 induction, stronger effect = lower value",11000 and 8630
same,cell count,[8]; measured here: total cells without miR-34 induction,12300 and 10100
same,z-score,[9]; [16],-0.0762 (inactive)
same,z-score,[9]; [17],-0.528
same,remaining NAD,[10],10 nM (inactive)
same,luciferase signal,[11],296 AU (inactive)
same,z-score,[12],-0.45 (inactive)
same,log fold change Tl+ flux,F380Y,-0.012 (inactive)
same,log fold change Tl+ flux,F380Y/beta2Delta,0.0117 (inactive)
same,log fold change Tl+ flux,[13],0.00221 (inactive)
same,log fold change Tl+ flux,R275C,-0.0297 (inactive)
same,log fold change Tl+ flux,R275C/beta1,0.0187 (inactive)
same,log fold change Tl+ flux,R275C/beta2Delta,-0.00628 (inactive)
Nc1ncnc2c1ncn2C1CC(O)C(CO)O1 (centres undefined),inhibition,[1],2.59% (inactive)
COc1ccc2c(c1)OC/C(=C/c1ccc(O)c(O)c1)C2=O,inhibition,[1],2.37% (inactive)
CC(C)=CCC[C@](C)(O)C1CC=C(C)CC1 (some centres undefined),inhibition,[1],1.33% (inactive)
CC1=C(/C=C/C(C)=C/C=C/C(C)=C\C(=O)O)C(C)(C)CCC1,fluorescence ratio,[2],1.01 (inactive)
same,inhibition,[3],0.45% (inactive)
same,inhibition,[4],-1.24% (inactive)
same,fluorescence ratio,[5],0.99 (inactive)
same,inhibition,[1],16.8% (inactive)
same,mean signal,[6],236 (inactive)
same,red/green cell ratio (normalised),[7],1.29 (inactive)
same,normalised cell number,[7]; [14],0.91
same,normalised cell number,[7]; [15],1.18
same,z-score,[9]; [16],-0.17 (inactive)
same,z-score,[9]; [17],-0.281
same,remaining NAD,[10],10 nM (inactive)
same,luciferase signal,[11],48 AU (inactive)
same,z-score,[12],1.53 (inactive) and -0.905 (inactive)
same,log fold change Tl+ flux,F380Y,-0.00963 (inactive)
same,log fold change Tl+ flux,F380Y/beta2Delta,0.000191 (inactive)
same,log fold change Tl+ flux,[13],-0.0907 (active)
same,log fold change Tl+ flux,R275C,-0.0306 (inactive)
same,log fold change Tl+ flux,R275C/beta1,-0.0172 (inactive)
same,log fold change Tl+ flux,R275C/beta2Delta,0.0302 (inactive)
C=C1CCC(=O)C(C)CCC2C1CC2(C)C (centres undefined),inhibition,[1],14.7% (inactive)
C[C@]12CC[C@@H](O)C[C@H]1CC[C@@H]1[C@@H]2C(=O)C[C@@]2(C)[C@H]1CC[C@]2(O)C(=O)CO,inhibition,[1],-17% (inactive)
C=C(C)/C=C1/C=CC(=O)C(C)=C1,inhibition,[1],-4.6% (inactive)
C[C@H](C[C@@H](O)[C@@H]1OC1(C)C)[C@@H]1CC[C@]2(C)C3=CC[C@H]4C(C)(C)C(=O)CC[C@]4(C)[C@H]3CC[C@@]12C,inhibition,[1],-0.309% (inactive)
CC1(C)S[C@H]2[C@@H](NC(=O)[C@H](NC(=O)N3CCNC3=O)c3ccccc3)C(=O)N2[C@@H]1C(=O)O,inhibition,[1],10.5% (inactive)
C=CC(C)(O)CCC=C(C)C (centres undefined),inhibition,[1],-3.42% (inactive)
